Key:
Test in all cases: protein domain microarray probed with biotinylated miRNA; Domain array: 20 mM Tris-HCl pH 7.4, 200 mM KCl, 0.2 mM EDTA, 0.05% NP40, 2 ug/ul heparin, overnight 4 C. ORF array: PBS pH 7.0 with RNase inhibitor, 100 ng RNA; high values mean tight binding
Conditions in all cases: ssRNA
hnRNP-M(3) = target: T1, hnRNP-M(3) (Homo sapiens, UniProt P52272)
T1 sequence: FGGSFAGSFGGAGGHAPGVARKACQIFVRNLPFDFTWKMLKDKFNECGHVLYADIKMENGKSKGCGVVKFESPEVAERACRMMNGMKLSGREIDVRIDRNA

NONO = target: T2, NONO (Homo sapiens, UniProt Q15233)
T2 sequence: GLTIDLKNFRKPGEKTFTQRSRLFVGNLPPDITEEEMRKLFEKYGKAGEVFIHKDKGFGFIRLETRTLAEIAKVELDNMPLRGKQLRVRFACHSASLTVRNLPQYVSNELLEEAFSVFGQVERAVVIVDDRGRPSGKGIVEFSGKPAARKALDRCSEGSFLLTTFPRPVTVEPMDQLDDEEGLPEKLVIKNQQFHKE

HNRNPCL3/4 = HNRNPCL3/4 (Homo sapiens, UniProt O60812)
ELAVL3 = ELAVL3 (Homo sapiens, UniProt Q14576)
CPSF6 = CPSF6 (Homo sapiens, UniProt Q16630)
hnRNP-CL1 = hnRNP-CL1 (Homo sapiens, UniProt O60812)
EIF4B = EIF4B (Homo sapiens, UniProt P23588)
NSAP1 = target: T3, NSAP1 (Homo sapiens, UniProt O60506)
T3 sequence: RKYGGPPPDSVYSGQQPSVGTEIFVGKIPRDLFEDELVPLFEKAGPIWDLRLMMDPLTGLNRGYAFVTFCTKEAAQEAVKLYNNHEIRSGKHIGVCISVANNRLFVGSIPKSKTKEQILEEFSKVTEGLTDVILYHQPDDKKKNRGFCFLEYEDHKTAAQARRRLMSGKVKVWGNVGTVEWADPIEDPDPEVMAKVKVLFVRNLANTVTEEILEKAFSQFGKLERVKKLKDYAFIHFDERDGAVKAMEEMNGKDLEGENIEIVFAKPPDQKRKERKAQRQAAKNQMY

DAZ2/3 = target: T4, DAZ2/3 (Homo sapiens, UniProt Q9NR90)
T4 sequence: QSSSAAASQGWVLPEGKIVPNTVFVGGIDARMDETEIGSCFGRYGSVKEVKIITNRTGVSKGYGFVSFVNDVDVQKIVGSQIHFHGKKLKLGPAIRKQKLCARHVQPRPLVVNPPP

HTF9C = target: T5, HTF9C (Homo sapiens, UniProt Q8IZ69)
T5 sequence: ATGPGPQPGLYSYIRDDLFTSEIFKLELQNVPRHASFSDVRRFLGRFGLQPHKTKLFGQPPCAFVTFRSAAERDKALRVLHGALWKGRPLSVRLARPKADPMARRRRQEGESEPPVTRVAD

Chain of HNRNPCL3/4 (O60812 1-110): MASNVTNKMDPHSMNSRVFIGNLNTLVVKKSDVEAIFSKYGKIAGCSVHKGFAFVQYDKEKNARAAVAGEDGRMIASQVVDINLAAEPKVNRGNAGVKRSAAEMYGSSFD
Chain of hnRNP-CL1 (O60812 1-110): as above
Chain of EIF4B (P23588 75-190): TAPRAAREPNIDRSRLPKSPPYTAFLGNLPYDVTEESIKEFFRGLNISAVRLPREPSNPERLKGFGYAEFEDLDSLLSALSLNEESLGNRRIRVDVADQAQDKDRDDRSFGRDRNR
Chain of CPSF6 (Q16630 60-180): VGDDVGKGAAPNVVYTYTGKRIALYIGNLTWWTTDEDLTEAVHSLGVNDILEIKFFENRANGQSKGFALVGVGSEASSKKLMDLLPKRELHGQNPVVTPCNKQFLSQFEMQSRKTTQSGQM
Chain of ELAVL3 (Q14576 20-367): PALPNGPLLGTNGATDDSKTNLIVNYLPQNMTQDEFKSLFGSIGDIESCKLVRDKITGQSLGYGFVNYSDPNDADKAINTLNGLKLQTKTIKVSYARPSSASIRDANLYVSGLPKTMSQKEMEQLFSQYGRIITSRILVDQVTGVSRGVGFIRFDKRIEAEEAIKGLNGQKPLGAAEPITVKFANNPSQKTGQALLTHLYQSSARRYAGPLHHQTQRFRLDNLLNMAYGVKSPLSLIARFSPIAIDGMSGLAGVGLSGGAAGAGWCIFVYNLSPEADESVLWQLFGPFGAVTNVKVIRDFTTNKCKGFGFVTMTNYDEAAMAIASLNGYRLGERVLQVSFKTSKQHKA

Sequence	binding signal (hnRNP-M(3)) [fluorescence intensity]	binding signal (NONO) [fluorescence intensity]	binding signal (HNRNPCL3/4) [fluorescence intensity]	binding signal (ELAVL3) [fluorescence intensity]	binding signal (CPSF6) [fluorescence intensity]	binding signal (hnRNP-CL1) [fluorescence intensity]	binding signal (EIF4B) [fluorescence intensity]	binding signal (NSAP1) [fluorescence intensity]	binding signal (DAZ2/3) [fluorescence intensity]	binding signal (HTF9C) [fluorescence intensity]
UGAGGUAGUAGGUUGUAUAGUU	22.8 ± 3.08	20.7 ± 2.69	22.3 ± 2.99	476 ± 12.5	23 ± 8.56	31.8 ± 10.7	883 ± 50	755 ± 86.6	37.8 ± 6.41	
UGAGGUAGUAGGUUGUGUGGUU	112 ± 17.8	62.6 ± 1.97	36.4 ± 6.48	1280 ± 96.1	32.1 ± 8.4	77.6 ± 17.1	2502 ± 2.61	1770 ± 45.4	288 ± 6.91	182 ± 12.4
UAGCUUAUCAGACUGAUGUUGA	20.6 ± 3.13		22.52 ± 0.0849	508 ± 14.6	36.4 ± 14.3		24.6 ± 5.08	42.1 ± 2.96	153 ± 9.91	
AGAGGUAGUAGGUUGCAUAGUU	68.4 ± 19.5	26.1 ± 4.07		1430 ± 30.2			3250 ± 198	1900 ± 59.9	260 ± 18.7	78 ± 2.68
CAGUGCAAUGAUGAAAGGGCAU	37.9 ± 1.35		29.9 ± 0.976	868 ± 33.5	39.2 ± 6.51	23 ± 5.29	1810 ± 123	398 ± 6.14	70.6 ± 0.849	52.8 ± 3.39
UGAGGUAGUAGGUUGUAUGGUU	78.7 ± 6.91	41.2 ± 0.665	34.6 ± 6.43	1020 ± 53.3	26.1 ± 6.17	43.3 ± 2.77	2140 ± 29.2	1830 ± 24.4	151 ± 11.5	104.2 ± 0.884

Reference: article PMC11574364
